Measurements: PubChem BioAssay (NCATS)
Records with an inconclusive call do not appear. The source made the active and inactive calls. Calls follow the shape of the dose curve; as a rule, active = well fitted cell-killing curve with a large enough effect; inconclusive = small, poorly fitted or top-dose-only effect, or effect the other way; inactive = no such curve, though single readings can be large or run the other way.

Assay: qHTS of pediatric cancer cell lines to identify multiple opportunities for drug repurposing: Confirmatory screen for Rh30 cells (AID 1347126); also: nearly all actives have a fitted effect of over 55% in size
Conditions: Rh30 rhabdomyosarcoma cell viability; series mostly up to 45.9 µM
Source text: Drug repurposing or repositioning has been offered as a strategy for drug development in oncology programs. This approach has special potential for childhood cancers and other rare or orphan diseases, where the expected return on new drug development has been a disincentive to pharmaceuticals.
In this project we exploit the poly-pharmacology of drugs to discover new indications via phenotypic screening of a panel of 19 well-characterized cell lines derived from solid tumors seen in children and adolescents. The goal is to identify approved drugs with previously unrecognized anticancer properties that has the potential to reveal new mechanisms and biological processes involved in carcinogenesis or drug resistance. We employed a titration-based paradigm (quantitative high-throughput screening or qHTS), where all compounds were tested at multiple concentrations for their effect on cell viability. Concentration-response curves (CRCs) were derived directly from the primary screen, and both potency and efficacy values were used to identify compounds with robust bioactivity profiles. We screened the NIH Chemical Genomics Center (NCGC) Pharmaceutical Collection (NPC) and Mechanism Interrogation Plate (MIPE) small molecule collections of approved and investigational compounds against these cell lines; and measured metabolically active cells after 48 hours of compound treatment as a proxy for cell viability.
Assay Submitter: Nathalia J. Martinez, National Center for Advancing Translational Sciences, National Institutes of Health, Rockville, MD, USA; email: natalia.martinez@nih.gov
[1] Shen, M et al. Quantitative high-throughput phenotypic screening of pediatric cancer cell lines identifies multiple opportunities for drug repurposing. Oncotarget 2017 Dec 19;9(4):4758-4772. PMID 29435139.
The cells were obtained from University of North Carolina (UNC), Pediatric Preclinical Testing Program (PPT), and Coriell Institute (CI).
qHTS cell viability assay:
Cells were assayed in growth media at a density of 500-1,000 cells/well. Five microliters of cells were dispensed into 1,536-well, white, solid-bottom, TC-treated plates (Greiner Bio One) using a multidrop dispenser and incubated at 37 degrees C, 5% CO2, under a humidified atmosphere for 5 hours. Twenty-three nanoliters of compounds and controls (neutral control DMSO or positive control bortezomib at final concentration of 2.3 µM) were subsequently transferred by Kalypsys pintool. For primary screens, the MIPE collection was tested at 11-point dilutions (final concentrations range from 0.78 nM to 46 µM) and the NPC collection at 8-point dilutions (final concentrations range from 0.59 nM to 46 µM). Compounds tested in follow-up screens were assayed at 11-point dilutions. Cells were incubated for 48 hours, followed by addition of 3 µL of CellTiter-Glo (Promega). After a 15 min incubation at room temperature, samples were analyzed for luminescence intensity using a ViewLux High-throughput CCD imager equipped with clear filters.
Potency is read from the fitted curve at half-maximal effect.

Row | SMILES | Potency
1 | COc1cc2c(Oc3ccc(-c4cnc(Nc5ccc(F)cc5)n(C)c4=O)cc3F)ccnc2cc1OCCCN1CCOCC1 | 4.65 µM (active)
2 | CNC(=O)c1c(F)cccc1Nc1nc(Nc2cc3c(cc2OC)CCN3C(=O)CN(C)C)nc2[nH]ccc12 | 0.585 µM (active)
3 | CNC(=O)c1ccccc1Nc1nc(Nc2ccc(N3CCOCC3)cc2OC)ncc1Cl | inactive
4 | CCCCc1nc2cc(C=CC(=O)NO)ccc2n1CCN(CC)CC | 3.69 µM (active)
5 | CN1CCN(c2cc(C(=O)Nc3ccc4c(c3)-c3c(c(C(N)=O)nn3-c3ccc(F)cc3)CC4)c(Cl)cn2)CC1 | 0.465 µM (active)
6 | COc1ccc(C=Cc2cc(OC)c(OC)c(OC)c2)cc1O | inactive
7 | Cc1c(C)n(Cc2ccc(-c3ccccc3C(=O)O)cc2)c2ccc(C(=O)N[C@@H](C)c3ccc([N+](=O)[O-])cc3)cc12 | inactive
8 | CN[C@H]1CCc2cc(OC)c(OC)c(OC)c2-c2ccc(OC)c(=O)cc21 | inactive
9 | CNC(=O)CN1CCC(Oc2cc3c(Nc4cccc(Cl)c4F)ncnc3cc2OC)CC1 | 10.4 µM (active)
10 | CCS(=O)(=O)c1cccc(-c2cc(C(=O)NC3CCN(C)CC3)c(C)c3[nH]c4ncc(C)cc4c23)c1 | 0.522 µM (active)
11 | COc1cc(Nc2ncc(F)c(Nc3ccc4c(n3)N(COP(=O)(O)O)C(=O)C(C)(C)O4)n2)cc(OC)c1OC | 2.33 µM (active)
12 | Nc1ccccc1NC(=O)c1ccc(CNc2nccc(-c3cccnc3)n2)cc1 | 1.65 µM (active)
13 | CC(C)(C)c1cc(C(C)(C)C)c(NC(=O)c2c[nH]c3ccccc3c2=O)cc1O | inactive
14 | COc1cc(=C2C=c3ccccc3=N2)[nH]c1=Cc1[nH]c(C)cc1C | 17.4 µM (active)
15 | CC(C)(C)NC(=O)[C@H]1CN(Cc2cccnc2)CCN1C[C@@H](O)C[C@@H](Cc1ccccc1)C(=O)N[C@H]1c2ccccc2C[C@H]1O | 18.5 µM (active)
16 | COc1ccc(-c2cc3c(C)nc(N)nc3n(C3CCC(OCCO)CC3)c2=O)cn1 (stereo not given) | inactive
17 | COc1cc2c(NC3CCN(C(C)C)CC3)nc(C3CCCCC3)nc2cc1OCCCN1CCCC1 | inactive
18 | CC[C@@H]1C(=O)N(C)c2cnc(Nc3ccc(C(=O)NC4CCC(N5CCN(CC6CC6)CC5)CC4)cc3OC)nc2N1C(C)C (stereo not given in full) | inactive
19 | Cc1ccc(NC(=O)C2(c3ccc4c(c3)OC(F)(F)O4)CC2)nc1-c1cccc(C(=O)O)c1 | 9.27 µM (active)
20 | Cc1nc(Nc2n[nH]c3c2CN(C(=O)N[C@H](CN(C)C)c2ccccc2)C3(C)C)c2sccc2n1 | inactive

Row | SMILES | Potency
21 | COc1ccc(F)c(F)c1C(=O)c1cnc(NC2CCN(S(C)(=O)=O)CC2)nc1N | inactive
22 | Cc1cn(-c2cc(NC(=O)c3ccc(C)c(Nc4nccc(-c5cccnc5)n4)c3)cc(C(F)(F)F)c2)cn1 | 20.8 µM (active)
23 | CC(C)(C)OC(=O)Nc1ccc(-c2cc(C(=O)NCCCCCCC(=O)NO)no2)cc1 | 10.4 µM (active)
24 | CC(C)c1cc(C(=O)N2Cc3ccc(CN4CCN(C)CC4)cc3C2)c(O)cc1O | 0.585 µM (active)
25 | Cc1cc(N2CCOCC2)cc2[nH]c(-c3c(NC[C@@H](O)c4cccc(Cl)c4)cc[nH]c3=O)nc12 | 0.293 µM (active)
26 | Cc1ccc(C(=O)Nc2cccc(C(F)(F)F)c2)cc1-c1ccc2nc(NCCN3CCOCC3)ncc2c1 | 5.22 µM (active)
27 | CC(C)[C@H](C(=O)Nc1ccc(C(=O)NO)cc1)c1ccccc1 | 2.33 µM (active)
28 | Cc1nc(N)ncc1-c1nc(N2CCOCC2)c2sc(C(C)(C)O)cc2n1 | 0.737 µM (active)
29 | C=CC(=O)N1CCC[C@@H](n2nc(-c3ccc(Oc4ccccc4)cc3)c3c(N)ncnc32)C1 | 10.4 µM (active)
30 | Cc1cnc(-c2cnc(NCCNc3ccc(C#N)cn3)nc2-c2ccc(Cl)cc2Cl)[nH]1 | inactive
31 | CC=C1NC(=O)[C@H]2CSSCCC=C[C@H](CC(=O)N[C@H](C(C)C)C(=O)N2)OC(=O)[C@H](C(C)C)NC1=O | inactive
32 | CCC1=C[C@@H]2CN(C1)Cc1c([nH]c3ccccc13)[C@@](C(=O)OC)(c1cc3c(cc1OC)N(C)[C@@H]1[C@@](O)(C(=O)OC)[C@H](OC(C)=O)[C@]4(CC)C=CCN5CC[C@]31[C@@H]54)C2 | 23.3 µM (active)
33 | C[C@@H](Oc1cc(-c2cnn(C3CCNCC3)c2)cnc1N)c1c(Cl)ccc(F)c1Cl | 7.37 µM (active)
34 | COC(=O)[C@]12CCC(C)(C)C[C@@H]1[C@@H]1C(=O)C=C3[C@@]4(C)C=C(C#N)C(=O)C(C)(C)[C@@H]4CC[C@@]3(C)[C@]1(C)CC2 | 3.29 µM (active)
35 | CN1CCN(Cc2ccc(NC(=O)Nc3ccc(Oc4cc(NC(=O)C5CC5)ncn4)cc3)cc2C(F)(F)F)CC1 | 2.33 µM (active)
36 | O=C(O)c1ccc2cc(-c3ccc(O)c(C45CC6CC(CC(C6)C4)C5)c3)ccc2c1 | 0.104 µM (active)
37 | CC[C@H]1CN2CCc3cc(OC)c(OC)cc3[C@H]2C[C@@H]1C[C@@H]1NCCc2cc(OC)c(OC)cc21 | 5.85 µM (active)
38 | O=C(NC1CCNCC1)c1[nH]ncc1NC(=O)c1c(Cl)cccc1Cl | 0.465 µM (active)
39 | C=CC(=O)Nc1cc2c(Nc3ccc(F)c(Cl)c3)ncnc2cc1C#CC(C)(C)N1CCN(C)CC1 | 3.8 µM (active)
40 | COC(=O)Nc1ccc(-c2nc(N3CCOCC3)c3cnn(C4CCN(Cc5cccnc5)CC4)c3n2)cc1 | 5.85 µM (active)
